SMILES strings stand for the structures. “And” between values parts separate entries of the source, which are not always exact repeats. Equal values may be shown once. Inconclusive results are not listed. Where a call stands in place of a potency, no number is given. Some structures have more than one record in an assay (separate samples or runs), and their calls can disagree. The source made the active and inactive calls. Calls follow the shape of the dose curve; as a rule, active = well fitted cell-killing curve with a large enough effect in the repeat runs; inconclusive = weak or mixed curves, or effect the other way; inactive = flat fitted curve, though single readings scatter.
Potency is read from the fitted curve at half-maximal effect.

The assay is described as follows: qHTS RealTime-Glo MT Cell Viability Assay in HEK293 cells - 24 hour (AID 1224886). Also: nearly all actives have a fitted effect of over 50% in size. To be noted: RealTime-Glo luminescence; series mostly up to 76.8 µM. The text has this:
National Center for Advancing Translational Sciences [NCATS]
NIH Chemical Genomics Center [NCGC]
U.S. Environmental Protection Agency [EPA]
National Institutes of Environmental Health Sciences [NIEHS]
National Toxicology Program [NTP]
U.S. Food and Drug Administration [FDA]
Measure of cell viability is critical in the cell-base assay. Analysis of cell viability is necessary for the characterization of cell responses to cytotoxic drugs and environmental stress. A RealTime-Glo MT Cell Viability Assay to monitor cell viability in real time of continues cell culture during 40 hours of compound treatment was used to screen Tox21 10K library compounds in Hek293 cells. The RealTime-Glo MT Cell Viability Assay is a nonlytic, homogeneous, bioluminescent method to measure cell viability in real time using a simple, plate-based method. The assay involves adding NanoLuc luciferase and a cell-permeant prosubstrate to cells in culture. Viable cells reduce the proprietary prosubstrate to generate a substrate for NanoLuc luciferase. This substrate diffuses from cells into the surrounding culture medium, where it is rapidly used by the NanoLuc Enzyme to produce a luminescent signal. The signal correlates with the number of viable cells, making the assay well suited for cytotoxicity studies.
Tox21 Assay Protocol Summary:
The mixture of Hek293 cell suspension and reagents were dispensed at 600cells/6 ul/well in 1536-well tissue culture treated black solid bottom plates using a Multidrop dispenser. After the assay plates were incubated at a 37 C/5% CO2 incubator for 5 hours, 23 nL of compounds dissolved in DMSO, positive and negative controls was transferred to the assay plate by a pintool work station. The plates were incubated at 37 C for 40 hours. The luminescence intensity were measured at 0h, 8h, 16h, 24h, 32h and 40h time points using ViewLux plate reader during compound treatment.
(Quantitative high-throughput screening tests each substance at several concentrations.)
With `C=CCc1ccc(OC)c(OC)c1`, the Potency entry is “inactive”.
The same measure for `C=CC(C)CCCC(C)(C)O` (stereo not given): “inactive”.
As to `Nc1ccc(Cl)c(N)c1`, the Potency result was “inactive”.
As for `CCCCCCO`, the Potency entry was “inactive”.
The value for `O=C(O)c1ccc(C(=O)O)c(C(=O)O)c1` was “inactive”.
With `COc1ccc(OC)cc1`, the Potency result is “inactive”.
Take `CN/C(=C\[N+](=O)[O-])NCCSCc1csc(CN(C)C)n1`: the Potency entry was “inactive”.
On to `CC1(C)NC(=O)NC1=O`, for which the Potency entry is “inactive”.
As for `CCCCCCCCCCN`, the Potency result was “inactive”.
Turning to `O=C(O)c1ccc(S(=O)(=O)N(Cl)Cl)cc1`, the Potency was 49.3 µM (active) and inactive.
The same measure for `O=c1[nH]cnc2[nH]ncc12`: “inactive”; for `C=C(C)CNCC`: “inactive”; for `CCOC(=O)n1ccn(C)c1=S`: “inactive”.
Regarding `OC1C(O)C(O)C(O)C(O)C1O` (stereo not given), the Potency result is “inactive”.
The value for `COc1ccc(C)cc1N` was “inactive”; that for `CNC(=S)N(C)C` was “inactive and 13 µM (active)”.
Turning to `CCCCCCCC=O`, the Potency result was “inactive”.
As for `N#Cc1ccccc1`, the Potency result was “inactive”.
As to `c1ccc(Oc2ccccc2)cc1`, the Potency entry is “inactive”.
For `CC(C)CC(=O)CC(C)CC(C)C` (stereo not given), the Potency result was “inactive and 19.5 µM (active)”.
Consider `c1ccc2c(c1)Cc1ccccc1-2`, for which the Potency result was “inactive”.
The same measure for `COC(=O)c1cccnc1`: “inactive”; for `CC(=O)OCCOC(C)=O`: “inactive”.
Turning to `CC(C)OC(=O)COc1ccc(Cl)cc1Cl`, the Potency entry was “inactive”.
With `CC(=O)CC(C)(C)O`, the Potency entry is “inactive”.
On to `C=CC(=O)OCCC(=O)O`, for which the Potency result is “inactive”.
`CC(=O)OCc1ccco1`: the Potency entry is “inactive”.
On to `CC(C)=CCl`, for which the Potency result was “inactive”.
Turning to `C=Cc1ccc(C)cc1`, the Potency result is “inactive”.
On to `CCCCOC(=O)c1ccc(N)cc1`, for which the Potency entry was “inactive”.
As to `CCNC(=S)NCC`, the Potency entry was “inactive”.
Turning to `NCCCCCCN`, the Potency result was “inactive”.
For `O=C1c2ccccc2CCc2ccccc21`, the Potency entry was “inactive”.
`CCNc1ccccc1`: the Potency entry was “inactive”.
As for `COCCOC(=O)c1ccccc1C(=O)OCCOC`, the Potency result was “inactive”.
With `Cc1ccc(C(C)C)c(O)c1`, the Potency entry is “inactive”.
The same measure for `O=[N+]([O-])c1ccc2nc[nH]c2c1`: “inactive”; for `O=C(O)c1cc2ccccc2cc1O`: “inactive”; for `CC(C)CC(C)O` (stereo not given): “inactive”.
For the molecule `COC(=O)CCCC(=O)OC`, the Potency result was “inactive”.

The values are drawn from PubChem BioAssay (Tox21).
